± gives the standard deviation of the averaged measurements.
Assays:
Assay in all cases: relative enzymatic activity vs untreated control (fraction); higher = less inhibition
Conditions in all cases: 100 µM; incubation time: 2 h at 37 C
DNA gyrase = test system: DNA gyrase
Description: (§1)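 In vitro enzymatic inhibition assays (ProFoldin kits) for 12 purified essential E. coli enzymes or complexes, each treated with 218 active antibacterial compounds at 100 µM for 2 h at 37°C. Read-outs were fluorescence or absorbance (phosphate detection, dye binding), converted to activity via standard curves and expressed relative to untreated DMSO controls.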

DNA helicase = DNA helicase (UniProt P0ACB1)
Description: as §1

DNA ligase = DNA ligase (UniProt B1XA82)
Description: as §1

DNA polymerase = DNA polymerase (UniProt P10443)
Description: as §1

DNA primase = DNA primase (UniProt P0ABS7)
Description: as §1

GlmU = GlmU (UniProt A7ZTU1)
Description: as §1

Guanlyate kinase = Guanlyate kinase (UniProt Q0TBG1)
Description: as §1

MurA = MurA (UniProt Q3YX52)
Description: as §1

MurD = target: T1, MurD (UniProt P14900)
T1 sequence (whole entry): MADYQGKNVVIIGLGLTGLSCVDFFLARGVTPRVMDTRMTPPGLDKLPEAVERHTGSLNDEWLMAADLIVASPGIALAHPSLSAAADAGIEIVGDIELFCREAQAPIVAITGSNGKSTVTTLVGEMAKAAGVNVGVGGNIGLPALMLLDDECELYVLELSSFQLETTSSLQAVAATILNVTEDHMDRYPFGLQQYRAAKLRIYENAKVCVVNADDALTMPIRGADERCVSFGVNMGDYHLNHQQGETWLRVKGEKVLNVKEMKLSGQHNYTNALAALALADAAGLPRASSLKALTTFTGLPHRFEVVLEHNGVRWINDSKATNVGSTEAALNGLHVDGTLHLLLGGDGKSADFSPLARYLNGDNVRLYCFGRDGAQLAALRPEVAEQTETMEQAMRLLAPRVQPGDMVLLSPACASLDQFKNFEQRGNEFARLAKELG
Description: as §1

MurF = target: T2, MurF (UniProt P11880)
T2 sequence (whole entry): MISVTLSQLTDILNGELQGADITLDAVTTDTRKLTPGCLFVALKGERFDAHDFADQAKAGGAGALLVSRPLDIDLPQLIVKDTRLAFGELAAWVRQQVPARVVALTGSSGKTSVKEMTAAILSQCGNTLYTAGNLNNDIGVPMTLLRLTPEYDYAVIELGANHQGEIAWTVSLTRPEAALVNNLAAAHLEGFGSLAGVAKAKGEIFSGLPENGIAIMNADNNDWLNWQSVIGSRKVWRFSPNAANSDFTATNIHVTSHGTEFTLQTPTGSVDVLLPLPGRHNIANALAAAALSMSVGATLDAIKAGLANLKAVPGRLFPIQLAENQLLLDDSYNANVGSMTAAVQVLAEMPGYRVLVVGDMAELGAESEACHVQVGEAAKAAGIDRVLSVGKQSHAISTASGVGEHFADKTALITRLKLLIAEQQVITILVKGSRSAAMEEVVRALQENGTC
Description: as §1

RNA polymerase = test system: RNA polymerase
Description: as §1

Sequence of MurA (Q3YX52 whole entry): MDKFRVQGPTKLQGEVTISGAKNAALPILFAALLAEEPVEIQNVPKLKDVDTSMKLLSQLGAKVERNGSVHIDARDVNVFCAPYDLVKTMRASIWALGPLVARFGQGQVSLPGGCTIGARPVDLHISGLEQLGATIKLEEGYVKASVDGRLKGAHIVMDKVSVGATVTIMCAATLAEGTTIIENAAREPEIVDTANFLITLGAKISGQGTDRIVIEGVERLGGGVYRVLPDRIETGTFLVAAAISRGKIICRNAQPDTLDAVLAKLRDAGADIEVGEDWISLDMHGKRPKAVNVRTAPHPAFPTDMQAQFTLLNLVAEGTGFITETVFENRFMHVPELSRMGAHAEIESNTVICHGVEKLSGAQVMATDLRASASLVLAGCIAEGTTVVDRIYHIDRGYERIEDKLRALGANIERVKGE
Sequence of Guanlyate kinase (Q0TBG1 whole entry): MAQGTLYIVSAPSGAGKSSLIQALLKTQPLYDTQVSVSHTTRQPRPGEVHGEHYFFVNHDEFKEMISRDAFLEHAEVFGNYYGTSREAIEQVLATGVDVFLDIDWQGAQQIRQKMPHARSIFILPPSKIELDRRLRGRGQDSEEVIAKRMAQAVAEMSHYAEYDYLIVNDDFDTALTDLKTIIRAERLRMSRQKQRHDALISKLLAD
Sequence of GlmU (A7ZTU1 whole entry, looked up): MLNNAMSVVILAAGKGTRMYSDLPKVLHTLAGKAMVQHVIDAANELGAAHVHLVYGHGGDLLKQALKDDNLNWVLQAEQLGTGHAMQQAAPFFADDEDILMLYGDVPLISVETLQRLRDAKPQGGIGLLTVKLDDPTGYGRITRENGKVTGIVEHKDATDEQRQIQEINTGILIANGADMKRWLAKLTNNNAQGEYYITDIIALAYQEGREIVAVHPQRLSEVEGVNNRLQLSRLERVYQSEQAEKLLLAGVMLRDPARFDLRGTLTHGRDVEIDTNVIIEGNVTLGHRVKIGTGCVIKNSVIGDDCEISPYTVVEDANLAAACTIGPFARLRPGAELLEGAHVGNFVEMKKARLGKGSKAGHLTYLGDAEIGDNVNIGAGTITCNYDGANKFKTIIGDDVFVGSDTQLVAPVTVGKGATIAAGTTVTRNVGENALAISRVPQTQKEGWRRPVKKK
Sequence of DNA polymerase (P10443 whole entry): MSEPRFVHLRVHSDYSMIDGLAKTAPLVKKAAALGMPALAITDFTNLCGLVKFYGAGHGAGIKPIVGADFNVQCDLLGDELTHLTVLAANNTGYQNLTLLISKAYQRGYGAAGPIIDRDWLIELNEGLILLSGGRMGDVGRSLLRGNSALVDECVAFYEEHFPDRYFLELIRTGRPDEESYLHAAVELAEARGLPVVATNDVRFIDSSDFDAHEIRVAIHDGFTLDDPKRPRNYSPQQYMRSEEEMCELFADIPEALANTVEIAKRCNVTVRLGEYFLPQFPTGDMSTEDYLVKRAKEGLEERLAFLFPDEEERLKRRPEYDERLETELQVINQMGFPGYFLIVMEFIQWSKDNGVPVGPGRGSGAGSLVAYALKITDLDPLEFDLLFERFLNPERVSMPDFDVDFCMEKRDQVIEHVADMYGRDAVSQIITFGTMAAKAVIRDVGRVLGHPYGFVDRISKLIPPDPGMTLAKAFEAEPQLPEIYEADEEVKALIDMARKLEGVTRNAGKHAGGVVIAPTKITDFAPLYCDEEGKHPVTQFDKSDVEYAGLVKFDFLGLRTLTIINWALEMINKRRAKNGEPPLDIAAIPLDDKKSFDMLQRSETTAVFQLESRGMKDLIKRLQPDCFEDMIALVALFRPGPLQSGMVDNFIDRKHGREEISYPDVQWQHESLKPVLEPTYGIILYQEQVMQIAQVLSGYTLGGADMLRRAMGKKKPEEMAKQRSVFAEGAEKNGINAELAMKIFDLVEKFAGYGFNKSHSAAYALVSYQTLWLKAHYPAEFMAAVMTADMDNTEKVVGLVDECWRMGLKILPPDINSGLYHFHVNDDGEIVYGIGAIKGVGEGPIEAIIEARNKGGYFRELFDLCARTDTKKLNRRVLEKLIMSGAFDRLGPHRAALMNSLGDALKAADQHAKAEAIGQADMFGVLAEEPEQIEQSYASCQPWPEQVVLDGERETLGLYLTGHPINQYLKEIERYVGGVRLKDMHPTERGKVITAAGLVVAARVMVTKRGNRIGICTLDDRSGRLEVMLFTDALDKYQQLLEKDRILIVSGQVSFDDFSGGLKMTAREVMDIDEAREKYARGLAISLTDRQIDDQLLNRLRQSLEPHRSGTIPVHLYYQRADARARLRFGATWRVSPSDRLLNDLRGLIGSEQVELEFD
Sequence of DNA ligase (B1XA82 whole entry): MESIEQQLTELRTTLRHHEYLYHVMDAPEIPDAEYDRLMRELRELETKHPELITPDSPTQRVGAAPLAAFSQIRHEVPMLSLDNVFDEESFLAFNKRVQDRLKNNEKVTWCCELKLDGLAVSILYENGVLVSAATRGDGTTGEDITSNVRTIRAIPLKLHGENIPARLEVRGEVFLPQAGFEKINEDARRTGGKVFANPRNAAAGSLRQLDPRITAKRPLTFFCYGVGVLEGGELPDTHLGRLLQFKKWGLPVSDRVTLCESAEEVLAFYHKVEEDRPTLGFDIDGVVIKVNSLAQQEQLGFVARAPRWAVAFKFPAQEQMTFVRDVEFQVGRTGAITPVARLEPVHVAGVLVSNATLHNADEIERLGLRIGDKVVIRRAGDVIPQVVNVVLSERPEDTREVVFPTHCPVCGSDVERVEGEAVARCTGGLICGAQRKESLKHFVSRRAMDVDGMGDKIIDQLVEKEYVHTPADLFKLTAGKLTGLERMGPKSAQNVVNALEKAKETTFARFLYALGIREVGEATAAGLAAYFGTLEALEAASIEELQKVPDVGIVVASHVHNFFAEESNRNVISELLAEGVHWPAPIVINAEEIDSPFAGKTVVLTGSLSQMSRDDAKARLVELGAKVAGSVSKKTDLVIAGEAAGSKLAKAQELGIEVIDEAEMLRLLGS
Sequence of DNA helicase (P0ACB1 whole entry): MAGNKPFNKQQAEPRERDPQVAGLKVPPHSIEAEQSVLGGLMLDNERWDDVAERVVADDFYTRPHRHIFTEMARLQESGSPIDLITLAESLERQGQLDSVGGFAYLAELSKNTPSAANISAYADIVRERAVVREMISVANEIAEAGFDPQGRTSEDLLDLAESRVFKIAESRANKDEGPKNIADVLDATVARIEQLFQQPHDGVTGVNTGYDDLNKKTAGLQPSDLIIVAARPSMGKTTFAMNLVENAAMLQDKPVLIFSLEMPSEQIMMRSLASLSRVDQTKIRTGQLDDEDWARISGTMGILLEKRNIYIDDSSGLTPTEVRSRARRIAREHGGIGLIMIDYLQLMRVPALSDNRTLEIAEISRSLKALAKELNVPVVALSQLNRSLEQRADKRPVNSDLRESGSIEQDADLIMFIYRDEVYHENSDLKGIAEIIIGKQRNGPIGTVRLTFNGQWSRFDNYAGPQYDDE
Sequence of DNA primase (P0ABS7 whole entry): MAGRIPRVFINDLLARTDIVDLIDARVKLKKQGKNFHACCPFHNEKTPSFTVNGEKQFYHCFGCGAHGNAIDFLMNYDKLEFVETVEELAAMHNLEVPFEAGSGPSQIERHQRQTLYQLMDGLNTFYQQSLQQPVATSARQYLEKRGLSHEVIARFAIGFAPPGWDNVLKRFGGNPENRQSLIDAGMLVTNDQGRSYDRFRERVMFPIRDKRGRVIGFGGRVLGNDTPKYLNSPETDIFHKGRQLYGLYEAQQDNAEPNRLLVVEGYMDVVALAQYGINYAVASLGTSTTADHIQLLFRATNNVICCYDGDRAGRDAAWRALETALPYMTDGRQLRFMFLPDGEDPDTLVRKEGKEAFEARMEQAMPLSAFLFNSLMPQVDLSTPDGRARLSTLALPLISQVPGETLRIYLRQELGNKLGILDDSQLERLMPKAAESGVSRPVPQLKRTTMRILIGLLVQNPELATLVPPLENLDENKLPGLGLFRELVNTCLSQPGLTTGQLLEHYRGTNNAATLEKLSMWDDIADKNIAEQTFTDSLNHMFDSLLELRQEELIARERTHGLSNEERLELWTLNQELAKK

| SMILES | relative enzymatic activity (DNA gyrase) | relative enzymatic activity (DNA helicase) | relative enzymatic activity (DNA ligase) | relative enzymatic activity (DNA polymerase) | relative enzymatic activity (DNA primase) | relative enzymatic activity (GlmU) | relative enzymatic activity (Guanlyate kinase) | relative enzymatic activity (MurA) | relative enzymatic activity (MurD) | relative enzymatic activity (MurF) | relative enzymatic activity (RNA polymerase) |
| --- | --- | --- | --- | --- | --- | --- | --- | --- | --- | --- | --- |
| CCC1OC(=O)C(C)C(=O)C(C)C(OC2OC(C)CC(N(C)C)C2O)C(C)(OC)CC(C)C(=O)C(C)C2N(CCCCn3cnc(-c4cccnc4)c3)C(=O)OC12C (stereo not given) | 0.862 ± 0.39 | 0.396 ± 0.024 | 1.1 ± 0.3 | 1.24 ± 0.3 | 0.854 ± 0.012 | 0.9359 ± 0.0057 | 0.967 ± 0.099 | 0.668 ± 0.05 | 0.525 ± 0.34 | 0.799 ± 0.13 | 0.822 ± 0.037 |
| NC(=O)[C@@H]1C(=O)C[C@@H]2C[C@@H]3Cc4cccc(O)c4C(=O)[C@@H]3C(=O)[C@]2(O)C1=O | 1.02 ± 0.18 | 0.519 ± 0.062 | 0.963 ± 0.042 | 0.976 ± 0.11 | 0.822 ± 0.017 | 1.08 ± 0.021 | 0.796 ± 0.086 | 0.328 ± 0.11 | 0.62 ± 0.39 | 1.01 ± 0.2 | 0.715 ± 0.048 |
| NC[C@H]1O[C@H](O[C@H]2[C@H](O)[C@@H](O[C@H]3O[C@H](CO)[C@@H](O)[C@H](N)[C@H]3O)[C@H](N)C[C@@H]2N)[C@H](N)[C@@H](O)[C@@H]1O | 0.315 ± 0.23 | 0.151 ± 0.041 | 0.868 ± 0.093 | 0.916 ± 0.35 | 0.46 ± 0.095 | 0.992 ± 0.076 | 0.3862 ± 0.0032 | 0.686 ± 0.15 | 0.605 ± 0.41 | 0.975 ± 0.24 | 0.781 ± 0.22 |
| O=C([O-])CCC(=O)OCC(NC(=O)C(Cl)Cl)C(O)c1ccc([N+](=O)[O-])cc1.[Na+] (stereo not given) | 1.05 ± 0.13 | 0.463 ± 0.053 | 0.965 ± 0.047 | 1.27 ± 0.34 | 0.718 ± 0.2 | 1.02 ± 0.042 | 1.025 ± 0.0099 | 0.872 ± 0.038 | 0.578 ± 0.37 | 0.957 ± 0.19 | 0.838 ± 0.064 |
| CC(C)CCCC(=O)N[C@@H](CCNCS(=O)(=O)O)C(=O)N[C@H](C(=O)N[C@@H](CCNCS(=O)(=O)O)C(=O)N[C@H]1CCNC(=O)[C@H]([C@@H](C)O)NC(=O)[C@H](CCNCS(=O)(=O)O)NC(=O)[C@H](CCNCS(=O)(=O)O)NC(=O)[C@H](CC(C)C)NC(=O)[C@H](CC(C)C)NC(=O)[C@H](CCNCS(=O)(=O)O)NC1=O)[C@@H](C)O | 0.555 ± 0.027 | 0.608 ± 0.27 | 1.01 ± 0.41 | 1.14 ± 0.27 | 0.8249 ± 0.007 | 1.0459 ± 0.00074 | 0.666 ± 0.056 | 0.723 ± 0.12 | 0.585 ± 0.35 | 0.903 ± 0.13 | 0.813 ± 0.041 |
| CC(C)[C@@H](CC[C@@H](C)[C@H]1CC[C@H]2[C@@H]3[C@H](O)C[C@H]4C[C@@H](NCCCNCCCCN)CC[C@]4(C)[C@H]3CC[C@]12C)OS(=O)(=O)O | 1.22 ± 0.062 | 0.08494 ± 0.00041 | 0.712 ± 0.095 | 0.0811 ± 0.015 | 0.432 ± 0.11 | 0.899 ± 0.069 | 0.231 ± 0.024 | 0.17 ± 0.006 | 0.6 ± 0.42 | 0.896 ± 0.23 | 0.14 ± 0.012 |
| CCC=C(C(=O)NC1C(=O)N2C(C(=O)OCOC(=O)C(C)(C)C)=C(COC(N)=O)CSC12)c1csc(N)n1.Cl (stereo not given) | 0.924 ± 0.071 | 0.354 ± 0.016 | 0.883 ± 0.11 | 1.17 ± 0.27 | 0.907 ± 0.088 | 0.939 ± 0.024 | 1.02 ± 0.098 | 0.293 ± 0.18 | 0.576 ± 0.37 | 0.941 ± 0.21 | 0.977 ± 0.094 |
| COc1c(N2CCNC(C)C2)c(F)cc2c(=O)c(C(=O)O)cn(C3CC3)c12 (stereo not given) | 0.0476 ± 0.067 | 0.48 ± 0.021 | 0.942 ± 0.14 | 1.09 ± 0.15 | 0.876 ± 0.017 | 0.989 ± 0.034 | 0.899 ± 0.084 | 0.804 ± 0.16 | 0.577 ± 0.36 | 0.942 ± 0.26 | 0.763 ± 0.0079 |
| COC(=O)N/N=C/c1ccc([N+](=O)[O-])o1 | 0.742 ± 0.39 | 0.508 ± 0.072 | 0.9684 ± 0.0075 | 0.516 ± 0.72 | 0.841 ± 0.017 | 1.02 ± 0.019 | 0.942 ± 0.11 | 0.255 ± 0.17 | 0.636 ± 0.45 | 0.961 ± 0.21 | 0.918 ± 0.14 |
| COC1=C(OC)C(=O)C(CCCCCCCCCC[P+](c2ccccc2)(c2ccccc2)c2ccccc2)=C(C)C1=O | ≤ 0 | 0.0205 ± 0.0027 | 0.705 ± 0.021 | 0.0027 ± 0.0017 | ≤ 0 | 0.155 ± 0.019 | ≤ 0 | 0.021 ± 0.0015 | 0.162 ± 0.074 | 0.211 ± 0.023 | 0.0008799 ± 4.6e-06 |
| O=C(O)P(=O)(O)O | 0.105 ± 0.15 | 0.549 ± 0.16 | 0.871 ± 0.14 | 0.703 ± 0.39 | 0.775 ± 0.04 | 1 ± 0.014 | 0.914 ± 0.092 | 0.79 ± 0.12 | 0.6 ± 0.4 | 0.945 ± 0.24 | 0.8 ± 0.14 |
| CN(C)CCOC(c1ccccc1)c1ccccc1.Cn1c(=O)c2[nH]c(Cl)nc2n(C)c1=O | 0.811 ± 0.45 | 0.604 ± 0.17 | 1.01 ± 0.12 | 1.32 ± 0.34 | 0.75 ± 0.22 | 0.939 ± 0.018 | 1.05 ± 0.066 | 0.697 ± 0.022 | 0.596 ± 0.39 | 0.534 ± 0.75 | 0.923 ± 0.069 |
| CO/N=C(\C(=O)N[C@@H]1C(=O)N2C(C(=O)O)=C(C[n+]3ccn4ncccc43)CS[C@H]12)c1nsc(N)n1 | 0.675 ± 0.49 | 0.625 ± 0.3 | 0.891 ± 0.17 | 1.14 ± 0.26 | 0.77 ± 0.018 | 0.999 ± 0.0029 | 0.949 ± 0.069 | 0.305 ± 0.13 | 0.591 ± 0.38 | 0.909 ± 0.24 | 0.8278 ± 0.0046 |
| Cc1oc(=O)oc1CN1CCN(c2cc3c(cc2F)c(=O)c(C(=O)O)c2n3C(C)S2)CC1 (stereo not given) | 0.0525 ± 0.074 | 0.431 ± 0.01 | 1.19 ± 0.31 | 1.23 ± 0.25 | 0.852 ± 0.0094 | 0.942 ± 0.024 | 1.12 ± 0.12 | 0.452 ± 0.31 | 0.586 ± 0.4 | 0.963 ± 0.18 | 0.842 ± 0.022 |
| NC(=O)N/N=C/c1ccc([N+](=O)[O-])o1 | 0.691 ± 0.48 | 0.657 ± 0.29 | 0.974 ± 0.26 | 1.04 ± 0.16 | 0.761 ± 0.072 | 1.006 ± 0.004 | 0.751 ± 0.048 | 0.504 ± 0.021 | 0.507 ± 0.66 | 0.962 ± 0.21 | 0.734 ± 0.088 |
| CC(=O)On1cc(F)c(=O)[nH]c1=O | 0.636 ± 0.53 | 0.603 ± 0.23 | 0.979 ± 0.23 | 1.03 ± 0.18 | 0.765 ± 0.056 | 0.977 ± 0.015 | 0.859 ± 0.015 | 0.673 ± 0.096 | 0.464 ± 0.59 | 0.933 ± 0.22 | 0.746 ± 0.13 |
| O=C1CN(/N=C/c2ccc([N+](=O)[O-])o2)C(=O)N1 | 0.715 ± 0.42 | 0.621 ± 0.24 | 0.855 ± 0.16 | 0.649 ± 0.36 | 0.764 ± 0.037 | 0.999 ± 0.044 | 0.842 ± 0.048 | 0.665 ± 0.11 | 0.481 ± 0.61 | 0.963 ± 0.21 | 0.745 ± 0.068 |
| Oc1ccc(Cl)c2cccnc12 | 0.354 ± 0.41 | 0.534 ± 0.19 | 1.03 ± 0.24 | 1.12 ± 0.21 | 0.7986 ± 0.0017 | 0.9167 ± 0.0045 | 0.821 ± 0.036 | 0.442 ± 0.04 | 0.656 ± 0.46 | 1.02 ± 0.23 | 0.854 ± 0.1 |
| CCn1cc(C(=O)O)c(=O)c2cc(F)c(N3CCNCC3)cc21 | 0.00604 ± 0.0086 | 0.468 ± 0.034 | 0.906 ± 0.16 | 1.37 ± 0.53 | 0.659 ± 0.12 | 1.01 ± 0.015 | 1.01 ± 0.11 | 0.799 ± 0.017 | 0.573 ± 0.36 | 0.977 ± 0.21 | 0.849 ± 0.075 |
| CCn1cc(C(=O)O)c(=O)c2cc(F)c(N3CCNC(C)C3)c(F)c21.Cl (stereo not given) | 0.0253 ± 0.036 | 0.786 ± 0.38 | 1.442 ± 0.0066 | 1.29 ± 0.3 | 0.712 ± 0.2 | 1.09 ± 0.16 | 1 ± 0.097 | 0.728 ± 0.031 | 0.577 ± 0.38 | 0.554 ± 0.78 | 1.16 ± 0.36 |
